Compounds without any hit were thinned out: in the full panel of roughly 79,000, 15% have a hit. Active and inactive are the calls of the source. No stated cut-off is given here; in the data, active means growth inhibition above about 70%; inactive means the rest.
Columns and labels:
[1] = NCI Yeast Anticancer Drug Screen. Data for the rad50 strain (AID 155);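 further: 0% = growth of vehicle-only cultures of the same strain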; conditions: S. cerevisiae rad50 strain growth inhibition, hits give high values
Outline: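 Cells are treated with compound, grown, and their growth is then scored against vehicle-only cultures of the same repair-deficient yeast strain.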

[2] = NCI Yeast Anticancer Drug Screen. Data for the mec2-1 strain (AID 157); conditions: S. cerevisiae mec2-1 strain, hits give high values
Outline: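 Each compound was tested on mec2-1 yeast, a strain altered in DNA damage repair or cell cycle control. Growth inhibition is reported relative to vehicle.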

[3] = NCI Yeast Anticancer Drug Screen. Data for the sgs1 mgt1 strain (AID 161);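 further: 0% = growth of cultures given vehicle only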; conditions: S. cerevisiae sgs1 mgt1 strain, hits give high values
Outline: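 Read-out: growth inhibition vs vehicle controls. Cells: mutant yeast strain deficient in DNA damage repair.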

[4] = NCI Yeast Anticancer Drug Screen. Data for the cln2 rad14 strain (AID 165);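 further: 0% = growth equal to vehicle treated cultures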; conditions: S. cerevisiae cln2 rad14 strain, hits give high values
Outline: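 Test compounds were added to cln2 rad14 yeast cultures; inhibition of growth was then determined by comparison with vehicle treatment.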

[5] = NCI Yeast Anticancer Drug Screen. Data for the bub3 strain (AID 167); conditions: S. cerevisiae bub3 mutant strain, hits give high values
Outline: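 Part of a panel of yeast mutants defective in DNA damage repair or cell cycle regulation. Each strain is grown with compound, and inhibition is calculated relative to solvent-treated cultures.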

[6] = NCI Yeast Anticancer Drug Screen. Data for the mlh1 rad18 strain (AID 175); conditions: S. cerevisiae mlh1 rad18 strain growth inhibition, hits give high values
Outline: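 Inhibition values reflect reduced growth of mutant yeast versus vehicle-treated controls following compound exposure; the mutations affect DNA damage repair.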

[7] = at 5.0 µM (retest, dose inferred, filed as 0.5)
[8] = at 50.0 µM (retest, dose inferred, filed as 5.0)

Measured: growth inhibition

S=C(NCCc1ccccc1)N/N=C/c1ccc(Cl)cc1
active: [1]; at 50.0 µM 85.7% | [2]; at 50.0 µM 74.3% | [3]; at 50.0 µM 83.5% | [4]; at 50.0 µM 83% | [5]; at 50.0 µM 85.6% | [6]; at 50.0 µM 80.9%
inactive: [1]; [7] 52% | [1]; [8] 57% | [2]; [7] 36% | [2]; [8] 54% | [3]; [7] 54% | [3]; [8] 61% | [4]; [7] 34% | [4]; [8] 45% | [5]; [7] 52% | [5]; [8] 65% | [6]; [7] 61% | [6]; [8] 67%

CC(C)Cn1cnc2c(SCc3ccccc3[N+](=O)[O-])nc(N)nc21
inactive: [1]; [7] 2% | [1]; [8] -4% | [2]; [7] -4% | [2]; [8] -2% | [3]; [7] 0% | [3]; [8] -2% | [3]; at 50.0 µM 56% | [4]; [7] -22% | [4]; [8] -3% | [5]; [7] -1% | [5]; [8] -4% | [6]; [7] 1% | [6]; [8] 2%
active: [1]; at 50.0 µM 90% | [2]; at 50.0 µM 96% | [4]; at 50.0 µM 82.2% | [5]; at 50.0 µM 96.8% | [6]; at 50.0 µM 84.8%

CC(=O)N(C(C)=O)C1=C2c3ccccc3N(S(=O)(=O)c3ccccc3)C2n2c(=O)n(-c3ccccc3)c(=O)n2C1 (configuration not stated)
inactive: [1]; [7] 11% | [1]; [8] 64% | [1]; at 50.0 µM 69.9% | [2]; [7] -5% | [2]; [8] 46% | [2]; at 50.0 µM 46.8% | [3]; [7] -1% | [3]; [8] 66% | [4]; [7] -26% | [4]; [8] 61% | [4]; at 50.0 µM 63.7% | [5]; [7] 0% | [5]; [8] 56% | [5]; at 50.0 µM 58.6% | [6]; [7] -10% | [6]; [8] 35% | [6]; at 50.0 µM 55.7%
active: [3]; at 50.0 µM 75.7%

Clc1ccc(CN2COc3c(cc(Cl)c4cccnc34)C2)c(Cl)c1
active: [1]; [8] 98% | [2]; [8] 91% | [3]; [8] 97% | [4]; [8] 97% | [5]; [8] 98% | [6]; [8] 95%
inactive: [1]; [7] 6% | [1]; at 50.0 µM 23.6% | [2]; [7] -20% | [2]; at 50.0 µM 22.9% | [3]; [7] -1% | [3]; at 50.0 µM -6.85% | [4]; [7] -9% | [4]; at 50.0 µM 46.1% | [5]; [7] 0% | [5]; at 50.0 µM 3% | [6]; [7] 0% | [6]; at 50.0 µM 1.4%

Cc1c2ccccc2c(CCl)c2ccc3ccccc3c12
active: [1]; [7] 99% | [1]; [8] 98% | [1]; at 50.0 µM 97.7% | [2]; [7] 100% | [2]; [8] 99% | [2]; at 50.0 µM 97.2% | [3]; [7] 100% | [3]; [8] 99% | [3]; at 50.0 µM 98.3% | [4]; [7] 99% | [4]; [8] 99% | [4]; at 50.0 µM 97.5% | [5]; [7] 99% | [5]; [8] 99% | [5]; at 50.0 µM 98.8% | [6]; [7] 100% | [6]; [8] 99% | [6]; at 50.0 µM 96.8%

Cc1ccc(C(Cl)(c2ccc(C)cc2)c2ccc(C)cc2)cc1
active: [1]; [8] 90% | [2]; [8] 93% | [2]; at 50.0 µM 93.1% | [3]; [8] 93% | [3]; at 50.0 µM 97.5% | [4]; [8] 90% | [4]; at 50.0 µM 94.5% | [5]; [7] 87% | [5]; [8] 92% | [5]; at 50.0 µM 97.2% | [6]; [8] 91% | [6]; at 50.0 µM 92.2%
inactive: [1]; [7] 3% | [1]; at 50.0 µM 67.5% | [2]; [7] 39% | [3]; [7] -3% | [4]; [7] -2% | [6]; [7] 11%

COC(=O)c1c(C)cccc1C1CN=NC12Cc1ccccc1C2=O (configuration not stated)
inactive: [1]; [7] 24% | [1]; [8] 32% | [1]; at 50.0 µM 3.9% | [2]; [7] 16% | [2]; [8] 12% | [2]; at 50.0 µM 6.25% | [3]; [7] 23% | [3]; [8] 38% | [3]; at 50.0 µM 32.9% | [4]; [7] 24% | [4]; [8] 16% | [4]; at 50.0 µM 30.8% | [5]; [7] 25% | [5]; [8] 30% | [5]; at 50.0 µM 19.6% | [6]; [7] 23% | [6]; [8] 29% | [6]; at 50.0 µM -32.9%

CC1=C(C(=O)OC(C)C)C(c2ccccc2[N+](=O)[O-])C(C(=O)OC(CO[N+](=O)[O-])CO[N+](=O)[O-])=C(C)N1 (configuration not stated)
inactive: [1]; [7] 17% | [1]; [8] 24% | [2]; [7] 30% | [2]; [8] 27% | [3]; [7] -20% | [3]; [8] -8% | [4]; [7] 2% | [4]; [8] 22% | [5]; [7] -5% | [5]; [8] 25% | [6]; [7] 18% | [6]; [8] 19%
active: [1]; at 50.0 µM 83.6% | [2]; at 50.0 µM 87.7% | [3]; at 50.0 µM 89.1% | [4]; at 50.0 µM 83.9% | [5]; at 50.0 µM 87.2% | [6]; at 50.0 µM 81.7%

CCOC(=O)CN1CCC(C(=O)CC2(O)C3(Cl)C4(Cl)C5(Cl)C(Cl)(Cl)C6(Cl)C4(Cl)C2(Cl)C6(Cl)C53Cl)CC1 (configuration not stated)
active: [1]; [8] 98% | [1]; at 50.0 µM 98.8% | [2]; [8] 99% | [2]; at 50.0 µM 99.2% | [3]; [8] 99% | [4]; [8] 98% | [4]; at 50.0 µM 98.5% | [5]; [8] 98% | [5]; at 50.0 µM 99.1% | [6]; [8] 99% | [6]; at 50.0 µM 98.8%
inactive: [1]; [7] 30% | [2]; [7] 2% | [3]; [7] 51% | [3]; at 50.0 µM 50.5% | [4]; [7] 58% | [5]; [7] 20% | [6]; [7] 62%

From PubChem BioAssay (NCI)
